Assay results reported in PubChem BioAssay (NCI).
Compounds without any hit were thinned out: in the full panel of roughly 79,000, 15% have a hit. Active and inactive are the calls of the source. Cut-off read from the data, not from the text of the source: active = growth inhibition above about 70%; inactive = the rest.

Columns and labels:
[1] = NCI Yeast Anticancer Drug Screen. Data for the mec2-1 strain (AID 157); details: S. cerevisiae mec2-1 strain, active compounds read high
Method in brief: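 Readout is yeast growth inhibition, normalised to vehicle-treated controls, in the mec2-1 strain exposed to compound.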

[2] = NCI Yeast Anticancer Drug Screen. Data for the rad14 strain (AID 159);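 note: 0% = growth of vehicle-treated control cultures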; details: S. cerevisiae rad14 strain growth inhibition, active compounds read high
Method in brief: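 Inhibition of growth is reported for a repair-deficient yeast mutant following compound treatment, calculated relative to cultures that received vehicle.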

[3] = NCI Yeast Anticancer Drug Screen. Data for the sgs1 mgt1 strain (AID 161);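 note: 0% = growth of cultures given vehicle only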; details: S. cerevisiae sgs1 mgt1 strain, active compounds read high
Method in brief: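 Percent growth inhibition was derived by comparing compound-exposed mutant yeast with vehicle-exposed cultures. The strain carries alterations in DNA damage repair.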

[4] = NCI Yeast Anticancer Drug Screen. Data for the CLN2oe strain (AID 163);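 note: 0% = growth of vehicle-only control cultures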; details: S. cerevisiae CLN2oe strain, active compounds read high
Method in brief: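 Values reflect how much compound exposure reduced yeast growth, referenced to vehicle-exposed cells. Assay organism is a strain with a defined genetic change affecting cell-cycle control.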

[5] = NCI Yeast Anticancer Drug Screen. Data for the cln2 rad14 strain (AID 165);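 note: 0% = growth equal to vehicle treated cultures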; details: S. cerevisiae cln2 rad14 strain, active compounds read high
Method in brief: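 Relative to vehicle controls, growth inhibition of compound-treated cln2 rad14 yeast was recorded.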

[6] = NCI Yeast Anticancer Drug Screen. Data for the bub3 strain (AID 167); details: S. cerevisiae bub3 mutant strain, active compounds read high
Method in brief: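 Mutant yeast screening strain plus compound; vehicle-treated cultures serve as the 0% inhibition reference.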

[7] = NCI Yeast Anticancer Drug Screen. Data for the wt2 strain (AID 169); details: S. cerevisiae wt2 strain growth inhibition, active compounds read high
Method in brief: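 Values express reduction in yeast growth under compound treatment, referenced to vehicle-treated cells.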

[8] = NCI Yeast Anticancer Drug Screen. Data for the mlh1 strain (AID 171);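 note: 0% = growth of vehicle-treated control cultures of the same strain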; details: S. cerevisiae mlh1 strain growth inhibition, active compounds read high
Method in brief: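 Steps: expose the defined-mutant yeast strain to compound; expose a parallel culture to vehicle; measure growth; express compound effect as inhibition relative to the vehicle culture.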

[9] = NCI Yeast Anticancer Drug Screen. Data for the sgs1 strain (AID 173);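 note: 0% = growth of vehicle-only control cultures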; details: S. cerevisiae sgs1 mutant, active compounds read high
Method in brief: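 Treat defined-mutant yeast with compound; measure growth; calculate inhibition relative to vehicle-treated cells.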

[10] = NCI Yeast Anticancer Drug Screen. Data for the mlh1 rad18 strain (AID 175); details: S. cerevisiae mlh1 rad18 strain growth inhibition, active compounds read high
Method in brief: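 Test agents were incubated with a yeast strain of defined genotype (DNA damage repair defect). Inhibition of growth was derived by comparison with vehicle-exposed cultures.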

[11] = NCI Yeast Anticancer Drug Screen. Data for the rad18 strain (AID 177); details: S. cerevisiae rad18 mutant growth inhibition, active compounds read high
Method in brief: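 A genetically defined yeast mutant impaired in DNA damage repair was treated with test compounds, then its growth was measured against cultures receiving vehicle alone.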

[12] = NCI Yeast Anticancer Drug Screen. Data for the rad52 strain (AID 147);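 note: 0% = growth of vehicle-treated control cultures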; details: S. cerevisiae rad52 mutant growth inhibition, active compounds read high
Method in brief: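 Screen used a yeast mutant impaired in DNA repair. After compound exposure, growth was measured. Values reflect inhibition compared with vehicle-treated cells.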

[13] = NCI Yeast Anticancer Drug Screen. Data for the wt1 strain (AID 149);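 note: 0% = growth of vehicle-treated wt1 cultures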; details: S. cerevisiae wt1 strain (SPY 50644) growth inhibition, active compounds read high
Method in brief: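 Each compound is tested on wt1 yeast and the loss of growth versus vehicle gives the inhibition value.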

[14] = NCI Yeast Anticancer Drug Screen. Data for the rad50EPP+ strain (AID 151);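 note: 0% = growth of vehicle-treated control cultures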; details: S. cerevisiae rad50 mutant strain, active compounds read high
Method in brief: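 Exposing the rad50EPP+ strain to each compound, growth was compared with vehicle-only cultures to give inhibition.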

[15] = NCI Yeast Anticancer Drug Screen. Data for the mgt1 strain (AID 153); details: S. cerevisiae mgt1 mutant growth inhibition, active compounds read high
Method in brief: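 Genetically defined yeast (mgt1) treated with compound; inhibition of growth expressed against vehicle-treated controls.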

[16] = NCI Yeast Anticancer Drug Screen. Data for the rad50 strain (AID 155);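 note: 0% = growth of vehicle-only cultures of the same strain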; details: S. cerevisiae rad50 strain growth inhibition, active compounds read high
Method in brief: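 Vehicle-treated cultures provide the reference for the growth inhibition reported for compound-exposed, repair-deficient yeast.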

[17] = at 5.0 µM (retest, dose inferred, filed as 0.5)
[18] = at 50.0 µM (retest, dose inferred, filed as 5.0)

Measured: growth inhibition

OCC(Cn1cncn1)(c1ccc(F)cc1F)n1cncn1 (centres undefined)
inactive: [1]; [17] 41% | [1]; at 11.0 µM 53% | [1]; at 33.0 µM 53% | [1]; [18] 61% | [1]; at 50.0 µM 44.2% | [1]; at 100.0 µM 52% | [2]; at 1.2 µM 57% | [3]; [17] 67% | [3]; at 50.0 µM 68.2% | [4]; at 1.2 µM 29% | [4]; at 3.7 µM 51% | [4]; at 11.0 µM 62% | [4]; at 33.0 µM 65% | [4]; at 100.0 µM 68% | [5]; [17] 22% | [5]; at 50.0 µM 63% | [6]; at 1.2 µM 27% | [6]; at 3.7 µM 54% | [6]; [17] 14% | [6]; at 11.0 µM 69% | [6]; at 33.0 µM 69% | [6]; at 100.0 µM 66% | [7]; at 1.2 µM 31% | [7]; at 3.7 µM 57% | [7]; at 11.0 µM 64% | [7]; at 33.0 µM 61% | [7]; at 100.0 µM 57% | [8]; at 1.2 µM 22% | [8]; at 3.7 µM 47% | [8]; at 11.0 µM 53% | [8]; at 33.0 µM 53% | [8]; at 100.0 µM 50% | [9]; at 1.2 µM 48% | [9]; at 3.7 µM 67% | [10]; [17] 31% | [10]; at 50.0 µM 57.5% | [11]; at 1.2 µM 41% | [11]; at 3.7 µM 60% | [11]; at 11.0 µM 67% | [11]; at 33.0 µM 65% | [11]; at 100.0 µM 65%
active: [2]; at 3.7 µM 74% | [2]; at 11.0 µM 83% | [2]; at 33.0 µM 76% | [2]; at 100.0 µM 74% | [3]; [18] 78% | [5]; [18] 81% | [6]; [18] 84% | [6]; at 50.0 µM 71% | [9]; at 11.0 µM 72% | [9]; at 33.0 µM 72% | [9]; at 100.0 µM 70% | [10]; [18] 86%

O=C1OC(CCl)CN1/N=C/c1ccc([N+](=O)[O-])o1 (centres undefined)
active: [12]; at 100.0 µM 88% | [14]; at 100.0 µM 73% | [16]; [18] 78% | [16]; at 100.0 µM 80% | [1]; [18] 76% | [2]; at 100.0 µM 71% | [3]; [18] 89% | [3]; at 50.0 µM 71.9% | [5]; [18] 73% | [6]; [18] 70% | [7]; at 100.0 µM 90% | [9]; at 33.0 µM 83% | [9]; at 100.0 µM 95% | [10]; [18] 92% | [10]; at 50.0 µM 87.9% | [11]; at 3.7 µM 72% | [11]; at 11.0 µM 91% | [11]; at 33.0 µM 95% | [11]; at 100.0 µM 96%
inactive: [12]; at 1.2 µM -36% | [12]; at 3.7 µM -11% | [12]; at 11.0 µM 19% | [12]; at 33.0 µM 54% | [13]; at 1.2 µM -2% | [13]; at 3.7 µM 2% | [13]; at 11.0 µM 14% | [13]; at 33.0 µM 21% | [13]; at 100.0 µM 54% | [14]; at 1.2 µM -3% | [14]; at 3.7 µM -17% | [14]; at 11.0 µM 14% | [14]; at 33.0 µM 47% | [15]; at 1.2 µM -3% | [15]; at 3.7 µM -8% | [15]; at 11.0 µM -3% | [15]; at 33.0 µM 1% | [15]; at 100.0 µM 25% | [16]; at 1.2 µM -10% | [16]; at 3.7 µM -8% | [16]; [17] 19% | [16]; at 11.0 µM 3% | [16]; at 33.0 µM 45% | [16]; at 50.0 µM 21.7% | [1]; at 1.2 µM -4% | [1]; at 3.7 µM -3% | [1]; [17] 9% | [1]; at 11.0 µM 0% | [1]; at 33.0 µM 7% | [1]; at 50.0 µM 44.2% | [1]; at 100.0 µM 19% | [2]; at 1.2 µM -7% | [2]; at 3.7 µM 0% | [2]; at 11.0 µM 14% | [2]; at 33.0 µM 38% | [3]; [17] 35% | [4]; at 1.2 µM -7% | [4]; at 3.7 µM -8% | [4]; at 11.0 µM -6% | [4]; at 33.0 µM -7% | [4]; at 100.0 µM -2% | [5]; [17] 4% | [5]; at 50.0 µM 47.1% | [6]; at 1.2 µM -8% | [6]; at 3.7 µM -4% | [6]; [17] 1% | [6]; at 11.0 µM -5% | [6]; at 33.0 µM 2% | [6]; at 50.0 µM 10% | [6]; at 100.0 µM 16% | [7]; at 1.2 µM 2% | [7]; at 3.7 µM 2% | [7]; at 11.0 µM 20% | [7]; at 33.0 µM 54% | [8]; at 1.2 µM -9% | [8]; at 3.7 µM -4% | [8]; at 11.0 µM -1% | [8]; at 33.0 µM 14% | [8]; at 100.0 µM 69% | [9]; at 1.2 µM -6% | [9]; at 3.7 µM 9% | [9]; at 11.0 µM 49% | [10]; [17] 66% | [11]; at 1.2 µM 45%

CC(=O)SCCC[Si](C)(C)CCCSC(C)=O
active: [3]; at 50.0 µM 70.8%
inactive: [12]; at 1.2 µM -1% | [12]; at 3.7 µM 2% | [12]; at 11.0 µM 7% | [12]; at 33.0 µM 28% | [12]; at 100.0 µM 53% | [13]; at 1.2 µM -3% | [13]; at 3.7 µM -5% | [13]; at 11.0 µM -7% | [13]; at 33.0 µM 4% | [13]; at 100.0 µM 31% | [14]; at 1.2 µM -3% | [14]; at 3.7 µM 2% | [14]; at 11.0 µM 12% | [14]; at 33.0 µM 11% | [14]; at 100.0 µM 20% | [15]; at 1.2 µM -4% | [15]; at 3.7 µM -4% | [15]; at 11.0 µM -5% | [15]; at 33.0 µM 7% | [15]; at 100.0 µM 39% | [16]; at 1.2 µM 1% | [16]; at 3.7 µM 2% | [16]; [17] -1% | [16]; at 11.0 µM 5% | [16]; at 33.0 µM 21% | [16]; [18] 51% | [16]; at 50.0 µM 55.2% | [16]; at 100.0 µM 44% | [1]; at 1.2 µM -3% | [1]; at 3.7 µM -3% | [1]; [17] -2% | [1]; at 11.0 µM -5% | [1]; at 33.0 µM 3% | [1]; [18] 46% | [1]; at 50.0 µM 53.6% | [1]; at 100.0 µM 35% | [2]; at 1.2 µM -3% | [2]; at 3.7 µM 0% | [2]; at 11.0 µM 0% | [2]; at 33.0 µM 14% | [2]; at 100.0 µM 39% | [3]; [17] 1% | [3]; [18] 63% | [4]; at 1.2 µM -4% | [4]; at 3.7 µM -6% | [4]; at 11.0 µM -7% | [4]; at 33.0 µM 13% | [4]; at 100.0 µM 48% | [5]; [17] -6% | [5]; [18] 54% | [5]; at 50.0 µM 39% | [6]; at 1.2 µM -1% | [6]; at 3.7 µM 3% | [6]; [17] 10% | [6]; at 11.0 µM 3% | [6]; at 33.0 µM 23% | [6]; [18] 61% | [6]; at 50.0 µM 65.7% | [6]; at 100.0 µM 47% | [7]; at 1.2 µM -1% | [7]; at 3.7 µM -9% | [7]; at 11.0 µM -6% | [7]; at 33.0 µM 5% | [7]; at 100.0 µM 33% | [8]; at 1.2 µM -4% | [8]; at 3.7 µM -3% | [8]; at 11.0 µM -2% | [8]; at 33.0 µM 21% | [8]; at 100.0 µM 51% | [9]; at 1.2 µM -2% | [9]; at 3.7 µM 22% | [9]; at 11.0 µM 4% | [9]; at 33.0 µM 29% | [9]; at 100.0 µM 48% | [10]; [17] -2% | [10]; [18] 58% | [10]; at 50.0 µM 64.7% | [11]; at 1.2 µM -5% | [11]; at 3.7 µM 1% | [11]; at 11.0 µM 3% | [11]; at 33.0 µM 19% | [11]; at 100.0 µM 51%
